Assay results as given in PubChem BioAssay (Tox21).
Active and inactive are the calls of the source. Unless noted, calls come from the whole dose curve; as a rule, active = well fitted curve in the direction sought with a large enough effect in the repeat runs; inconclusive = weak or mixed curves; inactive = no such curve, though single readings can be large; an effect the other way counts as inactive or inconclusive.

Experiments:
[1] = qHTS assay to identify small molecule antagonists of the thyroid receptor (TR) signaling pathway - cell viability counter screen (AID 743064); note: nearly all actives have a fitted effect of over 50% in size; note: potency is the fitted concentration of half-maximal effect
Outline: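 In-well cytotoxicity read by CellTiter-Fluor (30 min, 37 C) following 23.5 h exposure of GH3 cells bearing a TRE-luciferase sensor. Compounds were added alongside 1 nM (final) T3 to drive TR transactivation.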

[2] = test system: thyroid hormone receptor (rat, GH3 cells); assay: qHTS assay to identify small molecule agonists of the thyroid receptor (TR) signaling pathway (AID 743066; calls by dose curve)
[3] = biological target: Estrogen receptor (Homo sapiens) (UniProt P03372); assay: qHTS assay to identify small molecule antagonists of the estrogen receptor alpha (ER-alpha) signaling pathway (AID 743069; active = well fitted curve in the direction sought with a large enough effect in the signal ratio in the repeat runs, not every such curve was filed as active; inconclusive = weak or mixed curves, or effect the other way; inactive = no such curve, though single readings can be large or run the other way; the % refers to the signal ratio; note: potency is the fitted concentration of half-maximal effect)
Outline: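 Compound effects are measured against 17beta-estradiol stimulation in HEK293 cells with a UAS-controlled beta-lactamase reporter for ER-alpha. Exposure lasts 18 hr at 37C; LiveBLAzer B/G FRET substrate follows for 2 hr at room temperature.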

[4] = qHTS assay to identify small molecule antagonists of the estrogen receptor alpha (ER-alpha) signaling pathway - cell viability counter screen (AID 743074; calls by dose curve;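 note: HEK293 cells carrying ER-alpha-UAS-bla reporter stimulated with 17beta-estradiol; nearly all actives have a fitted effect of over 45% in size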)
[5] = biological target: Estrogen receptor (Homo sapiens) (UniProt P03372); assay: qHTS assay to identify small molecule agonists of the estrogen receptor alpha (ER-alpha) signaling pathway (AID 743075; calls by dose curve)
[6] = biological target: Estrogen receptor (Homo sapiens) (UniProt P03372); assay: qHTS assay to identify small molecule agonists of the estrogen receptor alpha (ER-alpha) signaling pathway using the BG1 cell line (AID 743079); conditions: BG1Luc4E2 cells, ERE-luciferase agonist, 22 h; activation: at 70.3 µM (top of the series); note: nearly all actives have a fitted effect of over 20% in size
[7] = biological target: Aromatase (Homo sapiens) (UniProt P11511); assay: qHTS assay to identify aromatase inhibitors (AID 743083); note: nearly all actives have a fitted effect of over 55% in size; note: potency is the fitted concentration of half-maximal effect
[8] = qHTS assay to identify aromatase inhibitors - cell viability counter screen (AID 743084);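 note: cells stimulated with testosterone during compound exposure; nearly all actives have a fitted effect of over 55% in size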; note: potency is the fitted concentration of half-maximal effect
[9] = biological target: Aryl hydrocarbon receptor (Homo sapiens) (UniProt P35869); assay: qHTS assay to identify small molecule that activate the aryl hydrocarbon receptor (AhR) signaling pathway (AID 743085); note: nearly all actives have a fitted effect of over 15% in size; note: potency is the fitted concentration of half-maximal effect;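 for activation: HG2L7.5c1 human HepG2 liver cells with stably integrated DRE-driven firefly reporter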
Outline: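 Luminescence (ONE-Glo) from a dioxin-responsive-element luciferase reporter in HG2L7.5c1 HepG2 cells after 24 hr compound exposure at 37C; viability measured by CellTiter-Fluor fluorescence beforehand.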

[10] = qHTS assay to identify small molecule that activate the aryl hydrocarbon receptor (AhR) signaling pathway - cell viability counter screen (AID 743086); note: nearly all actives have a fitted effect of over 45% in size; note: potency is the fitted concentration of half-maximal effect
Outline: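 Cytotoxicity counter screen: CellTiter-Fluor signal (30 min, 37 C) in 4000 HepG2 cells/well carrying the DRE-luciferase reporter, following 24 h compound exposure at 37 C.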

[11] = biological target: Peroxisome proliferator-activated receptor gamma (Homo sapiens) (UniProt P37231); assay: qHTS assay to identify small molecule agonists of the peroxisome proliferator-activated receptor gamma (PPARg) signaling pathway (AID 743094; active = well fitted activation curve with a large enough effect in the signal ratio in the repeat runs, not every such curve was filed as active; inconclusive = weak or mixed curves, or effect the other way; inactive = no such curve, though single readings can be large or run the other way; the % refers to the signal ratio)
Outline: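 Quantitative HTS agonist mode: stable HEK293H line with UAS-beta-lactamase reporter under PPARg control, 17 h compound exposure at 37C, fluorescence after 1 h FRET substrate loading at room temperature.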

[12] = qHTS assay to identify small molecule phospholipidosis (PLD) inducers (AID 1259344; active = well fitted curve in the direction sought with a large enough effect; inconclusive = small, poorly fitted or top-dose-only effect, or another doubt; inactive = no such curve, though single readings can be large; an effect the other way counts as inactive or inconclusive; note: potency is the fitted concentration of half-maximal effect)
Outline: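 Fluorescent phospholipid staining (LipidTOX Red) measured by automated microscopy in fixed HepG2 cells after 24 h treatment; nuclei counterstained with Hoechst 33342; amiodarone as reference inducer.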

[13] = biological target: Nuclear receptor subfamily 1 group I member 2 (Rattus norvegicus) (UniProt Q9R1A7); assay: Rat pregnane X receptor (rPXR) activation by small molecules, qHTS assay (AID 1346983); conditions: rPXR luciferase reporter cells, One-Glo luminescence, 24 h; max activation: stronger effect = higher value; note: nearly all actives have a fitted effect of over 20% in size
Outline: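 Luminescent readout (One-Glo luciferase, 30 min room temperature) followed 24 hr compound treatment at 37 C of rPXR cells plated 2,000 per well and preincubated 5hr; qHTS format with compounds delivered in DMSO.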

[14] = biological target: Nuclear receptor subfamily 1 group I member 2 (Homo sapiens) (UniProt O75469); assay: CYP3A4 induction through human pregnane X receptor (PXR) by small molecules, qHTS assay (AID 1346984); note: nearly all actives have a fitted effect of over 40% in size; note: potency is the fitted concentration of half-maximal effect
Outline: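 Steps: seed DPX-2 cells, 5 hr at 37C; pin-transfer compounds; 24 hr at 37C; add Luciferin-IPA (3uM final), 3 hr at 37C; add One-Glo, 30 min RT; read luminescence.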

[15] = biological target: Nuclear receptor subfamily 1 group I member 2 (Homo sapiens) (UniProt O75469); assay: Human pregnane X receptor (PXR) activation by small molecules, qHTS assay (AID 1346985); note: nearly all actives have a fitted effect of over 40% in size; note: potency is the fitted concentration of half-maximal effect
Outline: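 DPX-2 cells (HepG2 co-transfected with a PXR response element and a CYP3A4-promoter luciferase construct) were seeded at 2,000 per well, rested 5 hr at 37C, then exposed to DMSO-dissolved compounds for 24 hr. Activation was read as luciferase luminescence.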

[16] = qHTS assay to identify small molecule antagonists of the estrogen receptor alpha (ER-alpha) signaling pathway using the BG1 cell line - cell viability counter screen (AID 743081);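 note: compound given together with 17beta-estradiol as the ER stimulus; nearly all actives have a fitted effect of over 45% in size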; note: potency is the fitted concentration of half-maximal effect
[17] = qHTS assay to identify small molecule antagonists of the thyroid receptor (TR) signaling pathway (AID 743065); note: nearly all actives have a fitted effect of over 55% in size; note: potency is the fitted concentration of half-maximal effect
Outline: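 Antagonism measured as loss of luciferase signal in GH3 cells stably carrying a TRE-luciferase reporter, co-treated with compound and T3 (1 nM final) for 23.5 h at 37 C. Viability was read in the same well by CellTiter-Fluor.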

[18] = qHTS assay to identify small molecule antagonists of the estrogen receptor alpha (ER-alpha) signaling pathway using the BG1 cell line (AID 743080; calls by dose curve;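 note: BG1 cells stimulated with 17beta-estradiol alongside compound; nearly all actives have a fitted effect of over 25% in size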)
Outline: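 Quantitative HTS on the Tox21 10K library: BG1 cells with endogenous ER-alpha and ERE-luciferase reporter, 17beta-estradiol stimulation, 21.5 h compound exposure, luminescence endpoint with parallel fluorescence cytotoxicity counter-read.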
% is set by controls: 0 for no effect and ±100 for the full control effect.

Chain of Peroxisome proliferator-activated receptor gamma (Homo sapiens) (P37231 whole entry, looked up): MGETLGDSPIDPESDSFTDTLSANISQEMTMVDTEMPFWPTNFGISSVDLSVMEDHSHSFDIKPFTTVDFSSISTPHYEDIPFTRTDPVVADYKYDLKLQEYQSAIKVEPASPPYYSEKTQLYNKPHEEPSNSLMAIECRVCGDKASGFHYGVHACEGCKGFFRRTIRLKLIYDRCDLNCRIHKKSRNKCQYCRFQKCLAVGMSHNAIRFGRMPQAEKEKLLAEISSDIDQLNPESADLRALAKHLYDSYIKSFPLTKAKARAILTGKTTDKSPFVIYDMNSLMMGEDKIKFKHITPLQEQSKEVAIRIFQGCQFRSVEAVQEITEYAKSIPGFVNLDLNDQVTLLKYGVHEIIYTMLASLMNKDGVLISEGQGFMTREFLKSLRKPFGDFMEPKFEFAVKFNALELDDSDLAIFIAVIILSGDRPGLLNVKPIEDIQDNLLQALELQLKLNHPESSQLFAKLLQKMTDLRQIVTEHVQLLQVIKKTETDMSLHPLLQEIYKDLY
Chain of Estrogen receptor (Homo sapiens) (P03372 whole entry, looked up): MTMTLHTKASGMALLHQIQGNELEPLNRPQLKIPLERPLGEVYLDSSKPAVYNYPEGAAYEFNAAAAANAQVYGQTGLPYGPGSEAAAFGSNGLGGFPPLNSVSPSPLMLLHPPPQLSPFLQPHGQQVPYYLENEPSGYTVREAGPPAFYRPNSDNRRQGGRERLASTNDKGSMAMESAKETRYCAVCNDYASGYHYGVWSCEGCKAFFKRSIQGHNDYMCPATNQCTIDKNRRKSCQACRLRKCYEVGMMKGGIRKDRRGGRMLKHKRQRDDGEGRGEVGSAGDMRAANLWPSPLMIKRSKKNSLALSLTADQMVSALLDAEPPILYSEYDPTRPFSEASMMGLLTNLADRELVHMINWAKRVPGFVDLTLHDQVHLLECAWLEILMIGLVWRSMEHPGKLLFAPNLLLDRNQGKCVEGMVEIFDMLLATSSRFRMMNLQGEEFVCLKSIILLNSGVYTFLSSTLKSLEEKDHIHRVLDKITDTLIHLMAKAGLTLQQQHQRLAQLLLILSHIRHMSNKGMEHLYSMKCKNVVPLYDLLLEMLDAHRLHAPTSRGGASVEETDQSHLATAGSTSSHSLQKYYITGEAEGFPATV
Chain of Aryl hydrocarbon receptor (Homo sapiens) (P35869 whole entry, looked up): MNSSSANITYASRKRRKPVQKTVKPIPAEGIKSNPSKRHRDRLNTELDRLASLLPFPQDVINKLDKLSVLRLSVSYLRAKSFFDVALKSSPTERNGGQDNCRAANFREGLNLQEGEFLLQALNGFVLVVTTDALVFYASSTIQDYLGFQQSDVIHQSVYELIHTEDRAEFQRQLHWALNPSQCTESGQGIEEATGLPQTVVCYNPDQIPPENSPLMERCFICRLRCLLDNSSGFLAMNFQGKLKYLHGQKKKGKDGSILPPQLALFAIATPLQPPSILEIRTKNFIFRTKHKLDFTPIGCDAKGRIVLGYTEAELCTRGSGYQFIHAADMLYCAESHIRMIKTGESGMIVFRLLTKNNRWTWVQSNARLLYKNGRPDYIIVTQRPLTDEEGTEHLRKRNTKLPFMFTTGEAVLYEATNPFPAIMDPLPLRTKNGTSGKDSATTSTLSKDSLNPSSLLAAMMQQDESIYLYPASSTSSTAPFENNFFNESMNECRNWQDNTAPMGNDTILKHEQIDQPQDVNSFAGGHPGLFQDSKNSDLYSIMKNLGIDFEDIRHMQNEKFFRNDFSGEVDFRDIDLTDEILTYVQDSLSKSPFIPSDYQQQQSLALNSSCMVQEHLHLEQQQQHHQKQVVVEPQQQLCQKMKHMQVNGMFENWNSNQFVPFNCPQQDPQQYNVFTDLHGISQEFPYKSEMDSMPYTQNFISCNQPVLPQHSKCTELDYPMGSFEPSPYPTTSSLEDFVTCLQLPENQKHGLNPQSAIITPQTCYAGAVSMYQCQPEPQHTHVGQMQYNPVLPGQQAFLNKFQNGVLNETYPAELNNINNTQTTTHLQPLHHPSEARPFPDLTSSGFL
Chain of Aromatase (Homo sapiens) (P11511 whole entry, looked up): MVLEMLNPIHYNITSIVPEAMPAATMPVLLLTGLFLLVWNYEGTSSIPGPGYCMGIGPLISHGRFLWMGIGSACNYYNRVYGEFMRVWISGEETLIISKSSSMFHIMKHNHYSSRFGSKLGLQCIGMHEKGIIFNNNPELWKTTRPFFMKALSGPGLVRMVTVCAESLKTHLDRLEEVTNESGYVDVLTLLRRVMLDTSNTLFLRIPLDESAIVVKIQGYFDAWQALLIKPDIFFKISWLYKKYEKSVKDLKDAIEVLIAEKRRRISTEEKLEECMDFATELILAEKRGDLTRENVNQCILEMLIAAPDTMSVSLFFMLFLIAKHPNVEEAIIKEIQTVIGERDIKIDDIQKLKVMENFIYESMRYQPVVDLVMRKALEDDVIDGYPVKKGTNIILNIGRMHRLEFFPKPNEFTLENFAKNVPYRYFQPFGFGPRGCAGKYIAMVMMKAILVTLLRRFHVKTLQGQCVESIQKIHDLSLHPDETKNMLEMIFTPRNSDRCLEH
Chain of Nuclear receptor subfamily 1 group I member 2 (Rattus norvegicus) (Q9R1A7 whole entry, looked up): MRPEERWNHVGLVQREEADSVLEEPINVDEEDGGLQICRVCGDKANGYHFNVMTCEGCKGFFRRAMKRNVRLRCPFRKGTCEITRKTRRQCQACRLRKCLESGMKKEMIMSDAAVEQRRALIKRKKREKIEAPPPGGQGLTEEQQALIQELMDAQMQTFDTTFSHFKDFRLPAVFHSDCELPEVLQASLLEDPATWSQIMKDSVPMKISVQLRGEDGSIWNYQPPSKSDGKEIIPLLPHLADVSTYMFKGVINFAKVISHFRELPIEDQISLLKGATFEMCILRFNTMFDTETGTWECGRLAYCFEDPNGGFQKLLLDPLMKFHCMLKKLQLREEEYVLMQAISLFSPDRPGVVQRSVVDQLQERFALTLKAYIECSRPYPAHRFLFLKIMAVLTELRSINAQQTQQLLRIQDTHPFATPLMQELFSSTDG

CNCC(O)c1ccc(OC(=O)C(C)(C)C)c(OC(=O)C(C)(C)C)c1 (configuration not stated)
inactive: Potency [2] | Potency [3] | Potency [4] | Potency [5] | Potency [6] | Potency [7] | Potency [8] | Potency [9] | Potency [10] | Potency [11] | Potency [12] | max activation [13] 0.121% | Potency [14] | Potency [15]
active: Potency [1] 12.7 µM

C=CC1=C(C)C2=CC3=NC(=C(CC(=O)[O-])C4=NC(=C(C)C4=C([O-])[O-])C=c4[n-]c(c(C)c4CC)=CC1=N2)C(CCC(=O)[O-])C3C.[Cu+2].[Na+].[Na+].[Na+] (configuration not stated)
inactive: Potency [2] | Potency [3] | Potency [4] | Potency [5] | Potency [6] | Potency [7] | Potency [11] | Potency [12] | max activation [13] -0.69% | Potency [14] | Potency [15]
active: Potency [1] 26.6 µM | Potency [16] 29.8 µM | Potency [8] 23.7 µM | Potency [10] 23.7 µM

Cc1cccc(C)c1NC(=O)NC1=CCCN1C
inactive: Potency [1] | Potency [17] | Potency [2] | Potency [16] | Potency [7] | Potency [8] | Potency [9] | Potency [10] | Potency [11] | Potency [12] | max activation [13] -2.14% | Potency [14] | Potency [15]

C[C@@H]1CCC2[C@@H](C)[C@@H](O)O[C@@H]3O[C@@]4(C)CC[C@@H]1[C@@]23OO4 (some centres not stated)
inactive: Potency [4] | Potency [6] | Potency [18] | Potency [12] | max activation [13] -10.7% | Potency [14] | Potency [15]
active: Potency [1] 2.11 µM | Potency [17] 0.75 µM | Potency [3] 9.52 µM [inconclusive]

CC(C)(C)c1ccc(CN2CCN(C(c3ccccc3)c3ccc(Cl)cc3)CC2)cc1 (configuration not stated)
inactive: Potency [2] | Potency [5] | Potency [18] | Potency [16] | Potency [8] | Potency [9] | Potency [10] | Potency [11] | Potency [12] | max activation [13] 10.7% | Potency [14] | Potency [15]
active: Potency [1] 33.5 µM | Potency [17] 21.1 µM

CC(C)CCC[C@@H](C)[C@H]1CC(=O)C2=C3CC[C@H]4C[C@@H](O)CC[C@]4(C)[C@H]3CC[C@@]21C
inactive: Potency [1] | Potency [2] | Potency [3] | Potency [5] | Potency [6] | Potency [18] | Potency [16] | Potency [7] | Potency [8] | Potency [9] | Potency [10] | Potency [11] | Potency [12] | max activation [13] -2.36% | Potency [14] | Potency [15]

C[C@H]1[C@@H](OC(=O)CCC(=O)O)O[C@@H]2OC3(C)CC[C@H]4[C@H](C)CC[C@@H]1[C@@]24OO3
active: Potency [1] 2.98 µM | Potency [17] 1.06 µM
inactive: Potency [4] | Potency [5] | Potency [6] | Potency [18] | Potency [9] | Potency [12] | max activation [13] -13.4% | Potency [14] | Potency [15]

Nc1nc(=O)n([C@@H]2CS[C@H](CO)O2)cc1F
inactive: Potency [1] | Potency [17] | Potency [2] | Potency [4] | Potency [16] | Potency [10] | Potency [12] | max activation [13] 2.33% | Potency [14] | Potency [15]

Cc1cccc(Nc2ncccc2C(=O)O)c1C
active: Potency [9] 29.8 µM
inactive: Potency [1] | Potency [2] | Potency [4] | Potency [5] | Potency [16] | Potency [7] | Potency [8] | Potency [10] | Potency [11] | Potency [12] | max activation [13] -0.253% | Potency [14] | Potency [15]

CC(C)N=c1cc2n(-c3ccc(Cl)cc3)c3ccccc3nc-2cc1Nc1ccc(Cl)cc1
active: Potency [1] 7.17 µM | Potency [17] 6.39 µM | Potency [16] 11.4 µM
inactive: Potency [3] | Potency [4] | Potency [5] | Potency [6] | Potency [7] | Potency [9] | Potency [10] | Potency [11] | Potency [12] | max activation [13] -3.58% | Potency [14] | Potency [15]

CCN(CC)CCOCCOC(=O)C(CC)(CC)c1ccccc1
active: Potency [1] 26.6 µM | Potency [17] 23.7 µM | Potency [12] 10 µM | Potency [14] 31.6 µM | Potency [15] 15.8 µM
inactive: Potency [2] | Potency [4] | Potency [7] | Potency [8] | Potency [9] | Potency [10] | Potency [11] | max activation [13] 2.25%

COc1ccc(C[C@H](N)C(=O)N[C@H]2[C@@H](O)[C@H](n3cnc4c(N(C)C)ncnc43)O[C@@H]2CO)cc1
inactive: Potency [4] | Potency [5] | Potency [9] | Potency [12] | max activation [13] -3.7% | Potency [14] | Potency [15]
active: Potency [1] 11.9 µM | Potency [17] 10.6 µM | Potency [3] 4.25 µM [inconclusive] | Potency [16] 21.1 µM | Potency [7] 11.9 µM | Potency [8] 9.44 µM | Potency [10] 3.76 µM

CC(C)[C@@H](C)/C=C/[C@@H](C)[C@H]1CC[C@H]2/C(=C/C=C3\C[C@@H](O)CC[C@@H]3C)CCC[C@]12C
inactive: Potency [1] | Potency [2] | Potency [3] | Potency [4] | Potency [5] | Potency [6] | Potency [18] | Potency [16] | Potency [7] | Potency [8] | Potency [9] | Potency [11] | Potency [12] | max activation [13] -0.157% | Potency [14] | Potency [15]

CC(=O)Nc1c(I)c(C(=O)N[C@H]2C(O)O[C@H](CO)[C@@H](O)[C@@H]2O)c(I)c(N(C)C(C)=O)c1I (some centres not stated)
inactive: Potency [1] | Potency [3] | Potency [4] | Potency [5] | Potency [6] | Potency [18] | Potency [16] | Potency [7] | Potency [8] | Potency [9] | Potency [10] | Potency [11] | Potency [12] | max activation [13] -3.77% | Potency [14] | Potency [15]
